Measured values as given in the supplement of paper PMC10849652.
Targets with a hit are over-represented here; the source holds about 7,900 in all. About 0.6% of all pairs of compound and target were hits.

Assays:
Experiment in all cases: log2 fold change, soluble protein after heating vs DMSO (PISA); higher = thermal stabilisation; K562 cells, 10 uM, 30 min; active = over 0.2 and 3.5 SD of the protein, either way, in both replicates (recomputed)
erlotinib = compound: C#Cc1cccc(Nc2ncnc3cc(OCCOC)c(OCCOC)cc23)c1 [erlotinib]
Procedure, shortened: (§1)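 For each measurement, 10 μM compound was applied for 30 min to K562 cells at 2×10^6 cells/mL. Aliquots were heated for 3 min across 48°C-58°C, pooled, and extracted in PBS with 0.5% NP-40 at 4°C; the supernatant after 21,000xg for 90 min was soluble protein. This was quantified by TMTpro 16plex LC-MS/MS with channel sums equalised, and thermal stability was reported relative to control samples from duplicates, on a log2 fold-change scale.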

[1] = compound: C/C(=N\NC(=O)C1=CC(=CC=C1)S(=O)(=O)N2CCOCC2)/C3=C(C=CC(=C3)Cl)O
Procedure, shortened: as §1

[2] = compound: C1=CC(=C(C=C1Cl)C2=NC3=NC=CN=C3C(=N2)NC4=CC=NC=C4)F
Procedure, shortened: as §1

[3] = compound: C1=CC(=CC=C1C2=NC3=C(N2)C=C(C=C3)C(=O)N)OC4=CC=C(C=C4)Cl
Procedure, shortened: as §1

[4] = compound: C1=CC2=C(C=CC(=C2)/C=C\3/C(=O)NC(=NCC4=CC=CS4)S3)N=C1
Procedure, shortened: as §1

[5] = compound: C1=CC2=NC=CN=C2C=C1/C=C/3\C(=O)NC(=O)S3
Procedure, shortened: as §1

[6] = compound: C1=CC=C(C=C1)C2=NC(=C(N2)C3=CC=NC=C3)C4=CC(=C(C=C4)Cl)O
Procedure, shortened: as §1

[7] = compound: C1=CC=C2C(=C1)C3=NNC4=CC=CC(=C43)C2=O
Procedure, shortened: as §1

[8] = compound: C1CCN(C1)C(=O)NC2=CC=CC(=C2)NC3=NC=C(C(=N3)NCCC4=CN=CN4)Br
Procedure, shortened: as §1

[9] = compound: C1CN(CCC1(CC2=CC=C(C=C2)Cl)N)C3=NC=NC4=C3C=CN4
Procedure, shortened: as §1

IRAK-1-4 Inhibitor I = compound: C1COCCN1CCN2C3=CC=CC=C3N=C2NC(=O)C4=CC(=CC=C4)[N+](=O)[O-] [IRAK-1-4 Inhibitor I]
Procedure, shortened: as §1

ibrutinib = compound: C=CC(=O)N1CCC[C@@H](n2nc(-c3ccc(Oc4ccccc4)cc3)c3c(N)ncnc32)C1 [ibrutinib]
Procedure, shortened: as §1

[10] = compound: CC(=O)c1cnc2ccc(-c3cc(Cl)c(O)c(Cl)c3)nc2c1N[C@H]1CC[C@H](CN(C)C)CC1
Procedure, shortened: as §1

ralimetinib = compound: CC(C)(C)Cn1c(N)nc2ccc(-c3[nH]c(C(C)(C)C)nc3-c3ccc(F)cc3)nc21 [ralimetinib]
Procedure, shortened: as §1

[11] = compound: CC(C)(O)CC(=O)NCCn1ccc2ncnc(Nc3ccc(Oc4cccc(C(F)(F)F)c4)c(Cl)c3)c21
Procedure, shortened: as §1

[12] = compound: CC(C)C1=C2N=C(C=C(N2N=C1)NCC3=CC=CC=C3)NCCCCCCN
Procedure, shortened: as §1

[13] = compound: CC(C)C[C@@H](C=O)NC(=O)[C@H](CC(C)C)NC(=O)[C@H](CC(C)C)NC(=O)OCc1ccccc1
Procedure, shortened: as §1

pinometostat = compound: CC(C)N(C[C@H]1O[C@@H](n2cnc3c(N)ncnc32)[C@H](O)[C@@H]1O)[C@H]1C[C@@H](CCc2nc3cc(C(C)(C)C)ccc3[nH]2)C1 [pinometostat]
Procedure, shortened: as §1

[14] = compound: CC1=C(C(CC(=O)N1)C2=CC=C(C=C2)C(F)(F)F)C(=O)NC3=C(C=C4C(=C3)C=NN4)F
Procedure, shortened: as §1

[15] = compound: CC1=C(C2=C(C=C1)C(=O)C3=CC=CC=C3N2CCCN)C
Procedure, shortened: as §1

Measured: log2 fold change

QKI (UniProt Q96PU8)
UniProt Q96PU8, sequence (Q96PU8 whole entry, looked up): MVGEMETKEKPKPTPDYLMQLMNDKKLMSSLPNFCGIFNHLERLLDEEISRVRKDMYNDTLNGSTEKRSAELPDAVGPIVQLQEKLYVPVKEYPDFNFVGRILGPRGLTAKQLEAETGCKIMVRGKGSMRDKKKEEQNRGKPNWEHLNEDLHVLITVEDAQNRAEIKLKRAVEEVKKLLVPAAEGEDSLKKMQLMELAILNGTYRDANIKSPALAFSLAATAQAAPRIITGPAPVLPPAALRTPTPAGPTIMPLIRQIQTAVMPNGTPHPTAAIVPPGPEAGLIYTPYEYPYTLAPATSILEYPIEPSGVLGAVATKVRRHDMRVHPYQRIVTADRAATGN
inactive: erlotinib -0.011 | [1] 0.051 | [2] -0.008 | [3] 0.003 | [4] 0.028 | [5] 0.007 | [6] -0.002 | [7] -0.032 | [8] -0.025 | [9] -0.007 | IRAK-1-4 Inhibitor I -0.034 | ibrutinib -0.004 | [10] -0.113 | ralimetinib 0.007 | [11] 0.019 | [12] -0.221 | [13] -0.005 | pinometostat -0.026 | [14] 0.046 | [15] -0.043

PTP4A2 (UniProt Q12974)
UniProt Q12974, sequence (Q12974 whole entry, looked up): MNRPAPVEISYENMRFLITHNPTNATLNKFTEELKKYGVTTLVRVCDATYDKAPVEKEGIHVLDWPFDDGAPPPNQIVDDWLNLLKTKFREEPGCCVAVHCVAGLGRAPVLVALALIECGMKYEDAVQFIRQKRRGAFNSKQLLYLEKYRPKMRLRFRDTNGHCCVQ
inactive: erlotinib -0.054 | [1] 0.03 | [2] 0.134 | [3] 0.049 | [4] 0.018 | [5] -0.051 | [6] 0.205 | [7] -0.125 | [8] -0.029 | [9] -0.097 | IRAK-1-4 Inhibitor I 0.019 | ibrutinib 0.16 | [10] 0.065 | ralimetinib 0.051 | [11] -0.051 | [12] 0.035 | [13] -0.157 | pinometostat -0.044 | [14] 0.191 | [15] -0.164

PDLIM7 (UniProt Q9NR12)
inactive: erlotinib 0.013 | [1] 0.039 | [2] 0.1 | [3] -0.037 | [4] -0.01 | [5] 0.002 | [6] 0.073 | [7] 0.016 | [8] -0.01 | [9] 0.133 | IRAK-1-4 Inhibitor I 0.017 | ibrutinib 0.005 | [10] -0.054 | ralimetinib 0.08 | [11] -0.035 | [12] 0.024 | [13] -0.045 | pinometostat -0.019 | [14] 0.004 | [15] 0.065

PARG (UniProt Q86W56)
UniProt Q86W56, sequence (Q86W56 whole entry, looked up): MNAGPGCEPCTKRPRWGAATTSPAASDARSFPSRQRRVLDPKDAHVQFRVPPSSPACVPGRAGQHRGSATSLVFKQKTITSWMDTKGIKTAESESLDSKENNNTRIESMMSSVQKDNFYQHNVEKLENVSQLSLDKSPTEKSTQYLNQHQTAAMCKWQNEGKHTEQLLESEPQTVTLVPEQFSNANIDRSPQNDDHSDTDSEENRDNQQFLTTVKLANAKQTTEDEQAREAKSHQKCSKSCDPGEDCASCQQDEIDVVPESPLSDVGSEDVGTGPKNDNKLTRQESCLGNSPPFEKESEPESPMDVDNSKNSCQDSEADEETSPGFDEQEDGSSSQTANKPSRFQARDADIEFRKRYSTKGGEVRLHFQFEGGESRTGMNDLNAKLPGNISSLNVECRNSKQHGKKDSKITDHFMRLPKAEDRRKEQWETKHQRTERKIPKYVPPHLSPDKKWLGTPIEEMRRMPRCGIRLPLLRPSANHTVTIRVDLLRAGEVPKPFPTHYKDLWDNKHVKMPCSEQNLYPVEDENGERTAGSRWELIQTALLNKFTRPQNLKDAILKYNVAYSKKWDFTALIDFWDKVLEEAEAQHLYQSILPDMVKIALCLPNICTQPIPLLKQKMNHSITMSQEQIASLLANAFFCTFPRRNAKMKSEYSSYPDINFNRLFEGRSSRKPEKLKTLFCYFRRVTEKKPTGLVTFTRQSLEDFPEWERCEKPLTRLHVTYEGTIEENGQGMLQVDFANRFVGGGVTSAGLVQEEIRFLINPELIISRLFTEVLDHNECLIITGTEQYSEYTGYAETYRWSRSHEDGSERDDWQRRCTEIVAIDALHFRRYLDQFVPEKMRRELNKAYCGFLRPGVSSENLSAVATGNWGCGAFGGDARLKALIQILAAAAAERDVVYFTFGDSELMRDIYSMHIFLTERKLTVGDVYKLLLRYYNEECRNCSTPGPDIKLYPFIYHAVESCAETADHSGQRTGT
inactive: erlotinib 0.063 | [1] 0.067 | [2] 0.034 | [3] -0.015 | [4] 0.063 | [5] 0.059 | [6] 0.043 | [7] 0.063 | [8] -0.079 | [9] -0.071 | IRAK-1-4 Inhibitor I -0.047 | ibrutinib -0.022 | [10] -0.124 | ralimetinib 0.045 | [11] -0.075 | [12] -0.203 | [13] 0.043 | pinometostat 0.059 | [14] 0.001
active: [15] 0.331

PRMT3 (UniProt O60678)
UniProt O60678, sequence (O60678 whole entry, looked up): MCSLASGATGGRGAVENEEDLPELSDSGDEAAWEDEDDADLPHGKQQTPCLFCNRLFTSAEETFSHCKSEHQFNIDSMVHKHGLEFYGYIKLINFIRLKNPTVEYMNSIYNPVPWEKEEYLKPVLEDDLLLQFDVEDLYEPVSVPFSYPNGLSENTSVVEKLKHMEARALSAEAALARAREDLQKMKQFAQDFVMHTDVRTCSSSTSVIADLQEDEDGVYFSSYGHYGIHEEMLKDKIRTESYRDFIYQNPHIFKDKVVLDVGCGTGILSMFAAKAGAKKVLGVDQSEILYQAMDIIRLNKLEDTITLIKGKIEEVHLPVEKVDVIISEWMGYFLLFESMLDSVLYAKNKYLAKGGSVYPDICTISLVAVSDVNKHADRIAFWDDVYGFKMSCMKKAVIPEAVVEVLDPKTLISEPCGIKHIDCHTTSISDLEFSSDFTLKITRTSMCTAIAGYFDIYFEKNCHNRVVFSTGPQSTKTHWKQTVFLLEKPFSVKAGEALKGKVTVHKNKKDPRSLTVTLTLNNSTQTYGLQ
inactive: erlotinib -0.056 | [1] 0.147 | [2] 0.03 | [3] 0.027 | [4] 0.066 | [5] 0.011 | [6] 0.028 | [7] -0.003 | [8] -0.01 | [9] -0.089 | IRAK-1-4 Inhibitor I 0 | ibrutinib -0.102 | [10] -0.023 | ralimetinib -0.028 | [11] -0.167 | [12] -0.189 | [13] 0.028 | pinometostat 0.003 | [14] 0.013 | [15] 0.079

PML (UniProt P29590)
inactive: erlotinib 0.045 | [1] -0.073 | [2] 0.015 | [3] -0.022 | [4] -0.043 | [5] 0.071 | [6] 0.033 | [7] 0.007 | [8] 0.002 | [9] -0.005 | IRAK-1-4 Inhibitor I 0.031 | ibrutinib 0.006 | [10] 0.052 | ralimetinib 0.045 | [11] 0.012 | [12] -0.025 | [13] -0.05 | pinometostat -0.021 | [14] 0.07 | [15] -0.035

PYGL (UniProt P06737)
UniProt P06737, sequence (P06737 whole entry, looked up): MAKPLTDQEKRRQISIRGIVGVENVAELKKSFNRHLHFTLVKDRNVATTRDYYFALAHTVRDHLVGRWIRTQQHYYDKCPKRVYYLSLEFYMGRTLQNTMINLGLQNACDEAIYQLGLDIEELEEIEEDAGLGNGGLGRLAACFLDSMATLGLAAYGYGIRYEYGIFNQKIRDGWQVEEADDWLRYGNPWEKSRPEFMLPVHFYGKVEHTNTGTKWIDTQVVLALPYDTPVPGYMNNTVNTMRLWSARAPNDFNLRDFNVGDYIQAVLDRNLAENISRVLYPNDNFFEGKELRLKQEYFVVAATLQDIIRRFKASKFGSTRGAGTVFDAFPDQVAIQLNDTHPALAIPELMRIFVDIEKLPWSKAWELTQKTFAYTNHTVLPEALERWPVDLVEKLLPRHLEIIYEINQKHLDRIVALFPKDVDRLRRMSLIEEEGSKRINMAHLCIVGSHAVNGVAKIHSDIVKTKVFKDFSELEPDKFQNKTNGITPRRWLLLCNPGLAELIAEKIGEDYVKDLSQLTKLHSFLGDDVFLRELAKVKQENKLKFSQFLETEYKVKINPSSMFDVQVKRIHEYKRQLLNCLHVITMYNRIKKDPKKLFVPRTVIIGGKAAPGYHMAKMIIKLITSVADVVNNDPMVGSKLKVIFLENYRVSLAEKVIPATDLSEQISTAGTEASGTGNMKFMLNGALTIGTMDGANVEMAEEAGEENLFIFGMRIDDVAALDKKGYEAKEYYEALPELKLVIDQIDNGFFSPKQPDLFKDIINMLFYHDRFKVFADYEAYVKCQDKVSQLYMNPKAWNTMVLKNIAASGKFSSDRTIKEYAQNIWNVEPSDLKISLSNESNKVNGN
inactive: erlotinib -0.012 | [1] -0.008 | [2] 0.001 | [3] 0.037 | [4] 0.047 | [5] -0.007 | [6] -0.02 | [7] 0.008 | [8] -0.004 | [9] 0.08 | IRAK-1-4 Inhibitor I 0.004 | ibrutinib 0.033 | [10] -0.143 | ralimetinib -0.038 | [11] 0.055 | [12] 0.068 | [13] -0.031 | pinometostat -0.007 | [14] 0.019 | [15] 0.021

PSMC6 (UniProt P62333)
UniProt P62333, sequence (P62333 whole entry, looked up): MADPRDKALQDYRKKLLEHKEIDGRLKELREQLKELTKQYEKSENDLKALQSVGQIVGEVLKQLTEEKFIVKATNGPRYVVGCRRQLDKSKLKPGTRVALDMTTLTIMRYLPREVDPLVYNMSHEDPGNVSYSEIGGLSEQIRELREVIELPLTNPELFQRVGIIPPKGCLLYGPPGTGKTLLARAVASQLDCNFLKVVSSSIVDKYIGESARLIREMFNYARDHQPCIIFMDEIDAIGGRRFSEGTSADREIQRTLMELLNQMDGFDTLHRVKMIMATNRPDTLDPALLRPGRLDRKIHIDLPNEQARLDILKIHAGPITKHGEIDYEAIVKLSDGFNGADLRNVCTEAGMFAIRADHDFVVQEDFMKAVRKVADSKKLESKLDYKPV
inactive: erlotinib -0.06 | [1] -0.074 | [2] -0.006 | [3] 0.011 | [4] -0.031 | [5] -0.037 | [6] 0.015 | [7] 0.014 | [8] 0.034 | [9] -0.008 | IRAK-1-4 Inhibitor I -0.026 | ibrutinib 0 | [10] 0.044 | ralimetinib 0.019 | [11] 0.093 | [12] 0.077 | [13] -0.206 | pinometostat 0.01 | [14] 0.075 | [15] -0.01

PSMD7 (UniProt P51665)
UniProt P51665, sequence (P51665 whole entry, looked up): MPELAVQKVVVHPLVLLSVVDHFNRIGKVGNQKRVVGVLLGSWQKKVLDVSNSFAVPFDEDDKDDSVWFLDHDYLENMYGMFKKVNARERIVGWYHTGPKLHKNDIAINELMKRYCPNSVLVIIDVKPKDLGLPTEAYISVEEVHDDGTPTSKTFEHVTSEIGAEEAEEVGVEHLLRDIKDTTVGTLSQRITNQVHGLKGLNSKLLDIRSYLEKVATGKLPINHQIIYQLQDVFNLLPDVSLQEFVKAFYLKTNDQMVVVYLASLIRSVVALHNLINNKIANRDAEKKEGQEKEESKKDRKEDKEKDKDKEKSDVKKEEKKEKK
inactive: erlotinib -0.074 | [1] -0.1 | [2] -0.045 | [3] -0.023 | [4] -0.015 | [5] -0.072 | [6] 0.02 | [7] -0.009 | [8] 0.044 | [9] -0.01 | IRAK-1-4 Inhibitor I 0.055 | ibrutinib -0.006 | [10] 0.028 | ralimetinib 0.01 | [11] 0.057 | [12] 0.019 | pinometostat 0.066 | [14] 0.034 | [15] -0.029
active: [13] -0.216

PLSCR1 (UniProt O15162)
UniProt O15162, sequence (O15162 whole entry, looked up): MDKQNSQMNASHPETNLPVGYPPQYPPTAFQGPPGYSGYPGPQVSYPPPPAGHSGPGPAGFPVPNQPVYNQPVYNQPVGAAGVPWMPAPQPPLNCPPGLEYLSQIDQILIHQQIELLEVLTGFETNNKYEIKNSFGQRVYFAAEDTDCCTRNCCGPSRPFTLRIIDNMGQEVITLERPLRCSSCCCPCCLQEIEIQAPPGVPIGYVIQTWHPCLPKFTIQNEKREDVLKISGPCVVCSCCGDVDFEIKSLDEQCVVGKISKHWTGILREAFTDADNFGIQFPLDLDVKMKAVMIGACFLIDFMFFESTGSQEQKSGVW
inactive: erlotinib -0.023 | [1] 0.03 | [2] 0.089 | [3] 0.077 | [4] -0.004 | [5] 0.022 | [6] 0.061 | [7] -0.04 | [8] -0.008 | [9] 0.05 | IRAK-1-4 Inhibitor I -0.003 | ibrutinib 0.002 | [10] -0.025 | ralimetinib -0.046 | [11] 0.047 | [12] 0.031 | [13] -0.036 | pinometostat -0.015 | [14] -0.011 | [15] 0.031

PIP4P2 (UniProt Q8N4L2)
active: [12] -0.624
inactive: erlotinib 0.014 | [1] -0.066 | [2] 0.026 | [3] 0.039 | [4] 0.009 | [5] 0.145 | [6] 0.063 | [7] -0.002 | [8] 0.014 | [9] -0.007 | IRAK-1-4 Inhibitor I -0.027 | ibrutinib 0 | [10] -0.028 | ralimetinib 0.005 | [11] 0.142 | [13] 0.011 | pinometostat 0.012 | [14] 0.028 | [15] 0.033

PDS5B (UniProt Q9NTI5)
inactive: erlotinib -0.023 | [1] 0.002 | [2] 0.001 | [3] 0.043 | [4] 0.092 | [5] 0.12 | [6] 0.061 | [7] 0.013 | [8] -0.302 | [9] -0.287 | IRAK-1-4 Inhibitor I -0.184 | ibrutinib -0.102 | [10] -0.052 | ralimetinib -0.01 | [11] -0.093 | [12] -0.166 | [13] 0.124 | pinometostat 0.093 | [14] -0.078 | [15] 0.02

PGGT1B (UniProt P53609)
UniProt P53609, sequence (P53609 whole entry, looked up): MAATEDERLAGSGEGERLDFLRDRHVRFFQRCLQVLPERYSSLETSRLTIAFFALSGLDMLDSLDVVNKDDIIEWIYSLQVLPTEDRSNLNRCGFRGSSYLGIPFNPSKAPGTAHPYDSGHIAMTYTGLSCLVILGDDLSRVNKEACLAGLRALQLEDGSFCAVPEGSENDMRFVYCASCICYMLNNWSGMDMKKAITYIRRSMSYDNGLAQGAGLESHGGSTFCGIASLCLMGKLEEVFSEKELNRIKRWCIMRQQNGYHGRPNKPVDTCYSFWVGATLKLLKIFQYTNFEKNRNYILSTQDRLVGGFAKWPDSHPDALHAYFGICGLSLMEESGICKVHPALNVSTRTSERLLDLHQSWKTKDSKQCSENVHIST
inactive: erlotinib 0.024 | [1] 0.036 | [2] 0.114 | [3] 0.006 | [4] 0.049 | [5] -0.002 | [6] 0.021 | [7] -0.036 | [8] 0.054 | [9] 0.027 | IRAK-1-4 Inhibitor I 0.003 | ibrutinib -0.004 | [10] -0.062 | ralimetinib -0.055 | [11] 0.026 | [12] -0.019 | [13] 0.026 | pinometostat -0.03 | [14] 0.027 | [15] -0.028

PURA (UniProt Q00577)
UniProt Q00577, sequence (Q00577 whole entry, looked up): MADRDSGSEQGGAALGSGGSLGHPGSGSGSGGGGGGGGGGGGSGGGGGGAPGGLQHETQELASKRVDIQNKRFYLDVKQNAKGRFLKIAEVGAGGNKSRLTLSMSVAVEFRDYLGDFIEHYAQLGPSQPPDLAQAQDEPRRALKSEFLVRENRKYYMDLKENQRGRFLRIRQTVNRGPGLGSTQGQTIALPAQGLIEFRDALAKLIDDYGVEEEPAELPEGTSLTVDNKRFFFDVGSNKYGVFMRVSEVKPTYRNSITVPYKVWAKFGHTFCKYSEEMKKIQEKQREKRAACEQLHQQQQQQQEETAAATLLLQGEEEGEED
inactive: erlotinib -0.244 | [1] -0.208 | [2] -0.319 | [3] 0.101 | [4] -0.156 | [5] 0.013 | [6] -0.137 | [7] -0.051 | [8] 0.179 | [9] -0.102 | IRAK-1-4 Inhibitor I -0.151 | ibrutinib 0.096 | [10] 0.169 | ralimetinib 0.064 | [11] 0.276 | [12] 0.129 | [13] 0.079 | pinometostat 0.087 | [14] -0.005
active: [15] -0.792

PPIL1 (UniProt Q9Y3C6)
UniProt Q9Y3C6, sequence (Q9Y3C6 whole entry, looked up): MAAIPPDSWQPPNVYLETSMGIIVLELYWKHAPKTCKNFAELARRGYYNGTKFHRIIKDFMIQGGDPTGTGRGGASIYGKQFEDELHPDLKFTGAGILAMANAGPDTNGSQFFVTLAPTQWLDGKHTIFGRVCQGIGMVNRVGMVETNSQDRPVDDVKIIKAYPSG
active: [10] 0.225
inactive: erlotinib 0.019 | [1] -0.009 | [2] -0.027 | [3] -0.012 | [4] 0.024 | [5] 0.061 | [6] -0.013 | [7] -0.025 | [8] -0.007 | [9] -0.027 | IRAK-1-4 Inhibitor I -0.046 | ibrutinib -0.011 | ralimetinib -0.02 | [11] -0.038 | [12] 0.08 | [13] 0.09 | pinometostat 0.082 | [14] 0.004 | [15] 0.172

PCNT (UniProt O95613)
inactive: erlotinib 0.284 | [1] -0.138 | [2] -0.095 | [3] -0.099 | [4] 0.15 | [5] -0.023 | [6] -0.079 | [7] -0.097 | [8] 0.065 | [9] -0.021 | IRAK-1-4 Inhibitor I 0.085 | ibrutinib -0.078 | [10] -0.079 | ralimetinib -0.113 | [11] -0.021 | [12] 0.053 | [13] 0.229 | pinometostat 0.069 | [14] 0.077 | [15] -0.018
